For five compounds, composite z-score and z-score results are on record in PubChem BioAssay.

In assay [1] the test system is PRMT1 (protein arginine N-methyltransferase 1). As to the kind of experiment: PRMT1 binders on small-molecule microarrays, primary screen, biochemical, small-molecule microarray, 635 nm fluorescence (AID 1088).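 Also: binding of Prmt1 protein to compounds spotted on small-molecule microarray slides.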 The note with it: small-molecule microarray binding, higher = more signal.
Assay [2] can be described thus: yeast growth modulation, basal conditions, primary screen, YJM789 clinical isolate, OD600, 24 h (AID 1089).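 Also: growth of clinical yeast isolate S. cerevisiae YJM 789 seeded 1000 cells per well; test concentration not given here.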 The conditions noted are these: S. cerevisiae YJM789 growth, higher = more signal, called active from +8 up or from −8 down.
A short description of assay [3]: fission yeast growth modulation, primary screen, strain 972, OD600, 24 h, no modulator (AID 1090).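 Also: basal condition with compound alone and no growth modifier present; test concentration not given here.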 The conditions noted are these: S. pombe 972 growth, higher = more signal, called active from +8 up or from −8 down.
Assay [4] is described as follows: S. cerevisiae growth modulation with rapamycin, primary screen, strain BY4716, OD600, 96 h (AID 1091). Also: test concentration not given here. The note with it: higher = more signal, called active from +8 up or from −8 down.
Assay [5] deals with Torsin-1A-interacting protein 2 (Homo sapiens) (UniProt Q8NFQ8). As to the kind of experiment: LULL1 binders on small-molecule microarray, primary screen, cell lysate, human LULL1 lysate, 635/667 nm fluorescence (AID 1092).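 Also: probe is lysate of COS7 cells overexpressing human LULL1; score merges per-feature 667 nm fluorescence with signal-to-noise.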 The note with it: hLULL1 lysate binding, 635 nm fluorescence, higher = more signal.
The nature of assay [6]: E. coli growth modulation, two-sided OD650, primary screen, E. coli filamentation project, strain DRC41, 24 h (AID 1093).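 Also: MC1000 strain lacking acrAB efflux and sulA so SOS filamentation is blocked; test concentration not given here.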 The note with it: OD650, 24 h, higher = more signal, called active from +8 up or from −8 down.
Assay [7] is described as follows: small-molecule microarray binders of probe aLefty2, primary screen, biochemical, biotinylated probe, 635/667 nm fluorescence (AID 1094).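 Also: score merges spot fluorescence near 667 nm with spot signal-to-noise ratio.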 The conditions noted are these: higher = more signal.
The test system of assay [8] is Noggin (protein binding on small-molecule microarray). As to the kind of experiment: Noggin binders on small-molecule microarray, primary screen, biochemical, 635/667 nm fluorescence (AID 1095).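 Also: score merges 667 nm feature fluorescence with signal to noise over triplicate slides.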 The conditions noted are these: 635 nm fluorescence, higher = more signal.
Assay [9] has as its target Neurogenic locus notch homolog protein 3 (Homo sapiens) (UniProt Q9UM47). As to the kind of experiment: NOTCH3 binders on small-molecule microarray, primary screen, biochemical, 635/667 nm fluorescence (AID 1096). The conditions noted are these: NOTCH3 binding, 635 nm fluorescence, higher = more signal.
Assay [10] can be described thus: small-molecule microarray binders of probe aEGFR, primary screen, biochemical, biotinylated probe, 635/667 nm fluorescence (AID 1097).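 Also: probe is a biotinylated anti-EGFR antibody binding compounds printed on slides; score combines fluorescence near 667 nm and signal to noise of each spot.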 The conditions noted are these: higher = more signal.
Assay [11] deals with Plasmodium falciparum Sir2 (PF13_0152, Sir2A). As to the kind of experiment: pfSir2 binders on small-molecule microarrays, primary screen, biochemical, small-molecule microarray, 635 nm fluorescence (AID 1098).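 Also: score merges spot fluorescence intensity with its signal-to-noise ratio.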 The note with it: small-molecule microarray binding, fluorescence 635 nm; higher = more signal.
Assay [12] is described as follows: small-molecule microarray binders of probe aDKK1, primary screen, biochemical, biotinylated probe, 635/667 nm fluorescence (AID 1099).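 Also: score merges 667nm spot fluorescence with signal to noise across triplicate slides; reference of the scale not given here.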 The note with it: higher = more signal.
Assay [13] is described as follows: small-molecule microarray binders of probe aCHRDL2, primary screen, biochemical, biotinylated probe, 635/667 nm fluorescence (AID 1100). The note with it: higher = more signal.
The nature of assay [14]: splicing luciferase reporter signal modulators, primary screen, spliceosome inhibition project, cell-based, HEK293, splice +/- reporter (AID 1101).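 Also: HEK293 cells carrying a splicing-competent luciferase reporter gene; test concentration not given here.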 The note with it: luminescence, 24 h, higher = more signal, called active from +8 up or from −8 down. For orientation: In a reporter assay the amount or activity of a reporter protein is the signal.
The target in assay [15] is Fibroblast growth factor 10 (Homo sapiens) (UniProt O15520). Put plainly: FGF10 binders on small-molecule microarrays, primary screen, biochemical, small-molecule microarray, 635 nm fluorescence (AID 1102). The conditions noted are these: FGF10 binding, fluorescence 635 nm, higher = more signal.
Assay [16] relates to glycogen synthase kinase-3 (GSK3A per assay name; protocol says GSK3B). As to the kind of experiment: GSK3 binders on small-molecule microarrays, primary screen, biochemical, small-molecule microarray, 635 nm fluorescence, GSK3A (AID 1103). Also: the record names both GSK3A and GSK3B. The conditions noted are these: small-molecule microarray binding, fluorescence 635 nm; higher = more signal.
For assay [17], the target named is Epidermal growth factor receptor (Homo sapiens) (UniProt P00533). Put plainly: EGFR binders on small-molecule microarrays, primary screen, biochemical, small-molecule microarray, 635 nm fluorescence (AID 1104).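 Also: score merges 667 nm emission intensity with spot signal to noise over triplicate slides.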 The conditions noted are these: EGFR binding, higher = more signal.
Assay [18] concerns the target Follistatin-related protein 3 (Homo sapiens) (UniProt O95633). Put plainly: FSTL3 binders on small-molecule microarrays, primary screen, biochemical, small-molecule microarray, 635 nm fluorescence (AID 1105).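 Also: score merges emission near 667 nm and signal to noise per printed spot across three slides.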 The note with it: FSTL3 binding, higher = more signal.
Assay [19] addresses Dickkopf-related protein 1 (Homo sapiens) (UniProt O94907). As to the kind of experiment: DKK1 binders on small-molecule microarrays, primary screen, biochemical, small-molecule microarray, 635 nm fluorescence scan (AID 1106).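 Also: score merges emission near 667 nm with signal to noise over three replicate slides.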 The note with it: DKK1 binding, higher = more signal.
In assay [20] the test system is Inhibin beta A chain (activin A). Put plainly: INHBA (activin A) binders on microarrays, primary screen, biochemical, small-molecule microarray, 635 nm fluorescence scan (AID 1107).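 Also: mouse activin A protein probed at 4.33 µg/mL on printed slides; score merges bound-protein fluorescence near 667 nm with spot signal-to-noise.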 The conditions noted are these: small-molecule microarray binding, higher = more signal.

Molecules are shown by their SMILES. Active and inactive are the calls of the source.

Sequence of Follistatin-related protein 3 (Homo sapiens) (O95633 whole entry, looked up): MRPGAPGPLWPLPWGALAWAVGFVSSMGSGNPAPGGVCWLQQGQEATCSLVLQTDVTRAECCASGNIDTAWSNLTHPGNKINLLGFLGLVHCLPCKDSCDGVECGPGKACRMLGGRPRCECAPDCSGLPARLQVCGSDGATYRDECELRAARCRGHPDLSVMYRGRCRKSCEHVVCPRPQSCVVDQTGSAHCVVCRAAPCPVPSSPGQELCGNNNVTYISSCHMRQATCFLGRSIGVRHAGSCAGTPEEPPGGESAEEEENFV
Sequence of Fibroblast growth factor 10 (Homo sapiens) (O15520 whole entry, looked up): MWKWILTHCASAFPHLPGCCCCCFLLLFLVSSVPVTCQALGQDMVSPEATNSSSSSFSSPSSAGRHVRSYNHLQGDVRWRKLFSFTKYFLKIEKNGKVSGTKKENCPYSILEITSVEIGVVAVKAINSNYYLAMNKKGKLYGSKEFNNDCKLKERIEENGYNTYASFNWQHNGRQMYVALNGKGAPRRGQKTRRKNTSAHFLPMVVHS
Sequence of Neurogenic locus notch homolog protein 3 (Homo sapiens) (Q9UM47 whole entry, looked up): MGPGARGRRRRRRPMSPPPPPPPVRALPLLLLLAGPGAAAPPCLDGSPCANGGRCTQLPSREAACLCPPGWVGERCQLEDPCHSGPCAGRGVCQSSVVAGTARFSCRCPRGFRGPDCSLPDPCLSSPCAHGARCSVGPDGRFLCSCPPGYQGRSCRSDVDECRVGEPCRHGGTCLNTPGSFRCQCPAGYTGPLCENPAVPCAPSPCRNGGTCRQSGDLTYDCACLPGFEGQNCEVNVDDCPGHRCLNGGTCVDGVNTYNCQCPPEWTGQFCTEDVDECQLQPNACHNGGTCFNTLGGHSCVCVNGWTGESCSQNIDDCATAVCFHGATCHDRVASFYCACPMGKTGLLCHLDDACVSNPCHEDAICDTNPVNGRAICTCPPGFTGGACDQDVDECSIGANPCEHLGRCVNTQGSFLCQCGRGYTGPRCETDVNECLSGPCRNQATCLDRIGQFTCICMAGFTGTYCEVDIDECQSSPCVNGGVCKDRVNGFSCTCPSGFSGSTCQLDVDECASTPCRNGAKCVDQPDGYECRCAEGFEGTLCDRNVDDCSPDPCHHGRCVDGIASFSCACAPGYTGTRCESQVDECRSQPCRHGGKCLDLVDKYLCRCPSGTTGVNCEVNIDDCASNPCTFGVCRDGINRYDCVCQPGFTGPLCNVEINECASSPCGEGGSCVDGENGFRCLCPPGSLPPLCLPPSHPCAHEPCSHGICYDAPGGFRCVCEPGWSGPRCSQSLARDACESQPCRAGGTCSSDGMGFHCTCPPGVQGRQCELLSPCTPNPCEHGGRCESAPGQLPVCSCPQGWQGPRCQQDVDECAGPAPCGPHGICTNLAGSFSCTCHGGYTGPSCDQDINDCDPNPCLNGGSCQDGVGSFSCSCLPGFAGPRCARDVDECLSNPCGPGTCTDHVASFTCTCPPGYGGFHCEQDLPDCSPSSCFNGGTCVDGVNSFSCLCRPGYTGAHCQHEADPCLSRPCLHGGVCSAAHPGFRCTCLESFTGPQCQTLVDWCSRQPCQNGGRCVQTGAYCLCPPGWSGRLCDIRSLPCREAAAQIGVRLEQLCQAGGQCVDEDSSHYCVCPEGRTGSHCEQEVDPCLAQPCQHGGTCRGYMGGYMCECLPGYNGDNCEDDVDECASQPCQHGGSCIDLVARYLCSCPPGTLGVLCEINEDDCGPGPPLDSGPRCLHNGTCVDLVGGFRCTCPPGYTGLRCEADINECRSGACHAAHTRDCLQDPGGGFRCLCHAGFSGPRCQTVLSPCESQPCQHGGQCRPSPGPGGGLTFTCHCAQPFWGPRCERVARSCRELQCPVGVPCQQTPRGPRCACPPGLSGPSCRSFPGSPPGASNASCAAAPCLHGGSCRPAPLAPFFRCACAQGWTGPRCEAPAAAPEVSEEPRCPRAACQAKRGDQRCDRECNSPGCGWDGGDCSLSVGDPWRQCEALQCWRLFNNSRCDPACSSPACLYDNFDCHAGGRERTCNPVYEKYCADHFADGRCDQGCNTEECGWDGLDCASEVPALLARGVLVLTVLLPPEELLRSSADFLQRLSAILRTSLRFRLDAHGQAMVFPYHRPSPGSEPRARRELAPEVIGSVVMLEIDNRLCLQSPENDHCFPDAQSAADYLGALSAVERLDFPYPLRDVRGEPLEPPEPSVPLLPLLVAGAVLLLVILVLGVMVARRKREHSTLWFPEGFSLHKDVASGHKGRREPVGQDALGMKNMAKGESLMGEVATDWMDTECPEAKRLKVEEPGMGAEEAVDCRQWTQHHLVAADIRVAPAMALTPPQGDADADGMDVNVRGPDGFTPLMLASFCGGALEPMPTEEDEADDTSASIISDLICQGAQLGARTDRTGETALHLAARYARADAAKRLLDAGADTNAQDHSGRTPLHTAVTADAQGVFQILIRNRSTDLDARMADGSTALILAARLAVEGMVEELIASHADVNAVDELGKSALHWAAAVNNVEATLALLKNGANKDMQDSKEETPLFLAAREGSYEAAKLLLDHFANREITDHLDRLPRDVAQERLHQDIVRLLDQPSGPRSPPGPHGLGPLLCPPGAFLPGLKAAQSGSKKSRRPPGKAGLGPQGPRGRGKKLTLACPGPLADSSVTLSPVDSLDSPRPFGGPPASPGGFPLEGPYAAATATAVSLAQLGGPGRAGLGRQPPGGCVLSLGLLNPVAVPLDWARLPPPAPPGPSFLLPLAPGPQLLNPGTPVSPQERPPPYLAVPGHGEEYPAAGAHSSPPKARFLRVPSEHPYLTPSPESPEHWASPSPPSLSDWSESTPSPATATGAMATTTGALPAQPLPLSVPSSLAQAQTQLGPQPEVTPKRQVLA
Sequence of Dickkopf-related protein 1 (Homo sapiens) (O94907 whole entry, looked up): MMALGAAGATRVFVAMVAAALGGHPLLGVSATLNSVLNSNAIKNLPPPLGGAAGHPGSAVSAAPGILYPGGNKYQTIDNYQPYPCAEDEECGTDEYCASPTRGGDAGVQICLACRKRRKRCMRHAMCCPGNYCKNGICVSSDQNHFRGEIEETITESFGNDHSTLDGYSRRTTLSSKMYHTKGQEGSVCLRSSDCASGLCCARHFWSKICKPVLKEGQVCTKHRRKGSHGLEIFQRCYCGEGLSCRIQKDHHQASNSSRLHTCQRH
Sequence of Torsin-1A-interacting protein 2 (Homo sapiens) (Q8NFQ8 whole entry, looked up): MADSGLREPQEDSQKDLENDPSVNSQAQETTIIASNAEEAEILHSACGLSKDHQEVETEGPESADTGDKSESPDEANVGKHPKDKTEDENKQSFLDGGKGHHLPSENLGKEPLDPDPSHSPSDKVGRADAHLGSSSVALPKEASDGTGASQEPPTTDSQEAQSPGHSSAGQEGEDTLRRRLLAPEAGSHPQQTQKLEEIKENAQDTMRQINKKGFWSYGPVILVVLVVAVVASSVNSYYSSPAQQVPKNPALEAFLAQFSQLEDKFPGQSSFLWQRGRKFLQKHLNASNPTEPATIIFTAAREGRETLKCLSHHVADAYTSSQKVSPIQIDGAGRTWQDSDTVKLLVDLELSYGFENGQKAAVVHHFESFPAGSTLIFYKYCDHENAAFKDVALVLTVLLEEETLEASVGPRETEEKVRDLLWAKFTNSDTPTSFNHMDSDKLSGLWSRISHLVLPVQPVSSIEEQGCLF
Sequence of Epidermal growth factor receptor (Homo sapiens) (P00533 whole entry, looked up): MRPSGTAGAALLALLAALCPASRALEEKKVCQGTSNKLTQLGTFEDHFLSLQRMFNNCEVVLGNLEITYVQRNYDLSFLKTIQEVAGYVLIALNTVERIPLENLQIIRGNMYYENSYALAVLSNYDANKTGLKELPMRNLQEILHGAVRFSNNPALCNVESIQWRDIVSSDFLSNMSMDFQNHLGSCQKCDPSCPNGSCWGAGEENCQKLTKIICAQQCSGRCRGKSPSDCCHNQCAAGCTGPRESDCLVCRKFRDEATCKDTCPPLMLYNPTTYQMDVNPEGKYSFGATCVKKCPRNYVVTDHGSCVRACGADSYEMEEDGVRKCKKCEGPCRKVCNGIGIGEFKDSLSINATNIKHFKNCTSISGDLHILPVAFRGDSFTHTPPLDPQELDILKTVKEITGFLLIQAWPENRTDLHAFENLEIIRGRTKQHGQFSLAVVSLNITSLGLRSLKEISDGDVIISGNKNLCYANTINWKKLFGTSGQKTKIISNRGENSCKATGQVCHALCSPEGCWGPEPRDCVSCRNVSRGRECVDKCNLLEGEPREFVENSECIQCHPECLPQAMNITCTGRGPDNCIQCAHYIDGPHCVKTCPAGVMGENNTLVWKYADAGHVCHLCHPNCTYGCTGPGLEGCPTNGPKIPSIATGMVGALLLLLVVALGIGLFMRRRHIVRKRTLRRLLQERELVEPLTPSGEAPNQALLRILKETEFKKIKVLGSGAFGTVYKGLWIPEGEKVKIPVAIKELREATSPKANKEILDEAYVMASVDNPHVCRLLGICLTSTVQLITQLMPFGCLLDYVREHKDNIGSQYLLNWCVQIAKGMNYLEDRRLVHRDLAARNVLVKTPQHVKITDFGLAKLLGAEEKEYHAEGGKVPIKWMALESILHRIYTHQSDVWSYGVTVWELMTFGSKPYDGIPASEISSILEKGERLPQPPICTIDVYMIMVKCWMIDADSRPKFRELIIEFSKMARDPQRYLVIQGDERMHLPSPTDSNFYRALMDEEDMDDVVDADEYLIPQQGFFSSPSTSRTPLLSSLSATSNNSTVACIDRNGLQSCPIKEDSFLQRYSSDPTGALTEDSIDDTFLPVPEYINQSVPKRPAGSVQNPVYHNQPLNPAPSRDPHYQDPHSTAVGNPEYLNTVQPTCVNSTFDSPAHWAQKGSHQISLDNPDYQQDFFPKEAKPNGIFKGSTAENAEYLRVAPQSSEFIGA

For the compound `[N-]=[N+]=Nc1ccccc1C[C@@]1(C(N)=O)N=C(c2ccc(OCCCO)cc2)O[C@@H]1c1ccccc1`, the composite z-score in [1] was 0.683; in assay [5], 2.06; in assay [7], 0.316; in [8], -0.754; in [9], 0.156; in assay [10] it was -0.0455. Moreover, the composite z-score is 0.616 in assay [11]; 1.53 in assay [12]; 1.3 in assay [13]; -0.0111 in assay [15]; -0.0514 in [16]; -0.874 in [17]. For the same compound, the composite z-score in assay [18] was -0.0838; in assay [19], -0.82; in assay [20], 1.34. For the same compound, the z-score in [2] is -0.501 (inactive); in assay [3], -0.371 (inactive); in [4] it was -0.481 (inactive); in assay [6], 0.0722 (inactive); in [14], -1.23 (inactive).

Consider `C=C(/C(=C/C[C@@H](OC(=O)c1ccncc1)c1ccc(OCCO)cc1)c1cnc2ccccc2c1)C(C)C`, for which the composite z-score in [1] is 1.55; in [5], 0.65; in assay [7], -0.0262; in assay [8] it was 1.65; in assay [9] it was 1.07; in assay [10], -0.0949. For the same compound, the composite z-score in [11] is 1.2; in assay [12], -0.144; in assay [13], -0.216; in [15], 1.54; in assay [16] it was 1.28; in [17], 0.419. Besides, the composite z-score in assay [18] is 1.24; in assay [19] it was 0.824; in assay [20], 1.56. Also, the z-score in [2] is -24.8 (active); in assay [3] it was -20.4 (active); in assay [4], -4.32 (inactive); in assay [6], 1.23 (inactive); in assay [14] it was -2.87 (inactive).

Turning to `CO[C@H]1COC(=O)[C@@H]2CCCN2C(=O)CC=C[C@@H](C)[C@H](OC)COC(=O)CC=C[C@@H]1C`, the composite z-score in [1] was 1.54; in [5], -0.361; in assay [7], -0.0208; in assay [8] it was 1.48; in [9] it was 0.991; in assay [10] it was 0.34. Besides, the composite z-score is 0.401 in assay [11]; -0.569 in assay [12]; -1.28 in [13]; 1.09 in assay [15]; 1.06 in [16]; 1.64 in assay [17]. Besides, the composite z-score in assay [18] stood at 1.47; in assay [19], 1.63; in assay [20], 1.5. The z-score is -1.94 (inactive) in assay [2]; -1.32 (inactive) in assay [3]; -0.611 (inactive) in assay [4]; -0.323 (inactive) in [6]; -0.555 (inactive) in [14].

On to `C[C@H]1CC[C@@H](C(=O)O)N[C@@H]1c1ccc(C#CCN(C)C)cc1`, for which the composite z-score in assay [1] was -0.521; in [5], -0.141; in [7], -0.128; in assay [8], 0.102; in assay [9] it was 0.498; in assay [10], -0.0564. The composite z-score is 0.785 in [11]; -0.275 in assay [12]; -0.337 in assay [13]; 0.425 in [15]; 0.429 in assay [16]; 0.44 in [17]. Moreover, the composite z-score in [18] amounted to 0.481; in [19], 0.33; in assay [20], 0.222. The z-score in assay [2] was 1.07 (inactive); in assay [3] it was -0.509 (inactive); in assay [4], -0.434 (inactive); in [6], 0.657 (inactive); in assay [14], -0.248 (inactive).

Regarding `CC(C)(C)OC(=O)CC[C@]1(C(N)=O)COC(c2ccc(OCCCO)cc2)=N1`, the composite z-score turned out to be 1.09 in assay [1]; 3.09 in [5]; 0.65 in [7]; 0.115 in assay [8]; 0.849 in assay [9]; 0.34 in assay [10]. The composite z-score in assay [11] was 0.755; in assay [12], 1.59; in assay [13] it was 1.38; in assay [15], 1.34; in assay [16], 0.977; in assay [17], -0.395. The composite z-score in [18] was 0.278; in assay [19] it was -0.385; in [20], 0.976. The z-score in assay [2] was 0.0433 (inactive); in assay [3], -0.391 (inactive); in assay [4] it was 0.0262 (inactive); in assay [6] it was 0.308 (inactive); in assay [14], -0.337 (inactive).
